# Where “and” joins values, the source holds several entries; their conditions need not be identical. Equal entries are not always repeated. Records with an inconclusive call do not appear. Entries that show only a call come without a potency. Some compounds were tested as several samples or in several runs, with calls that do not always agree. Calls of active or inactive are those of the source. Calls come from the whole dose curve; as a rule, active = well fitted curve in the direction sought with a large enough effect in the repeat runs; inconclusive = weak or mixed curves; inactive = no such curve, though single readings can be large; an effect the other way counts as inactive or inconclusive.
# Columns and labels:
# [1] = qHTS RealTime-Glo MT Cell Viability Assay in HEK293 cells - 0 hour (AID 1224880); note: top concentration of the series differs between compounds; nearly all actives have a fitted effect of over 45% in size
# Outline: (§1)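 HEK293 cells mixed with RealTime-Glo reagents (NanoLuc plus cell-permeant prosubstrate) at 600 cells/well, preincubated 5 h at 37 C/5% CO2, then given 23 nL compound in DMSO. Nonlytic luminescence from viable cells was read at 0, 8, 16, 24, 32 and 40 h.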
# [2] = A CellTox Green Cytotoxicity Assay to monitor cytotoxicity in HEK293 cells - 32 hour (AID 1224881); note: nearly all actives have a fitted effect of over 40% in size; note: potency is the fitted concentration of half-maximal effect
# Outline: (§2)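 HEK293 cells premixed with CellTox Green dye were seeded at 600 cells/well and left 5 h at 37 C/5% CO2 before pin transfer of 23 nL compound in DMSO. Fluorescence from dye bound to dead-cell DNA was read during 40 h treatment.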
# [3] = A CellTox Green Cytotoxicity Assay to monitor cytotoxicity in HepG2 cells - 0 hour (AID 1224882); note: nearly all actives have a fitted effect of over 35% in size
# Outline: (§3)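 HepG2 cells were seeded together with the CellTox Green dye at 600 cells/well, left 5 h at 37 C/5% CO2, then given compounds in DMSO. Fluorescence from dye bound to dead-cell DNA was read repeatedly over 40 h of treatment at 37 C.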
# [4] = A CellTox Green Cytotoxicity Assay to monitor cytotoxicity in HepG2 cells - 32 hour (AID 1224883); note: nearly all actives have a fitted effect of over 50% in size; note: potency is the fitted concentration of half-maximal effect
# Outline: as §3
# [5] = A CellTox Green Cytotoxicity Assay to monitor cytotoxicity in HEK293 cells - 8 hour (AID 1224884); note: nearly all actives have a fitted effect of over 35% in size
# Outline: as §2
# [6] = qHTS RealTime-Glo MT Cell Viability Assay in HepG2 cells - 16 hour (AID 1224885); note: nearly all actives have a fitted effect of over 50% in size; note: potency is the fitted concentration of half-maximal effect
# Outline: (§4)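 Cells + NanoLuc/prosubstrate dispensed (600 cells/well) → 5 h at 37 C/5% CO2 → compounds in DMSO transferred → 40 h incubation at 37 C, luminescence read at 0, 8, 16, 24, 32, 40 h.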
# [7] = qHTS RealTime-Glo MT Cell Viability Assay in HEK293 cells - 24 hour (AID 1224886); note: nearly all actives have a fitted effect of over 50% in size; note: potency is the fitted concentration of half-maximal effect
# Outline: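 Tox21 10K qHTS, HEK293, 600 cells/well, RealTime-Glo reagent co-dispensed with cells; 5 h preincubation, compound by pintool, 37 C, luminescence at 0–40 h.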
# [8] = qHTS RealTime-Glo MT Cell Viability Assay in HEK293 cells - 8 hour (AID 1224887); note: top concentration of the series differs between compounds; nearly all actives have a fitted effect of over 50% in size
# Outline: as §1
# [9] = A CellTox Green Cytotoxicity Assay to monitor cytotoxicity in HEK293 cells - 16 hour (AID 1224888); note: nearly all actives have a fitted effect of over 35% in size
# Outline: as §2
# [10] = qHTS RealTime-Glo MT Cell Viability Assay in HepG2 cells - 0 hour (AID 1224889); note: nearly all actives have a fitted effect of over 50% in size; note: potency is the fitted concentration of half-maximal effect
# Outline: as §4
Compound,Potency [1],Potency [2],Potency [3],Potency [4],Potency [5],Potency [6],Potency [7],Potency [8],Potency [9],Potency [10]
CC(C)(Cl)[N+](=O)[O-],inactive,inactive,inactive,inactive,inactive,inactive,inactive,inactive,inactive,6.19 µM (active)
Cl/C=C\Cl,inactive,inactive,inactive,inactive,inactive,inactive,inactive,inactive,inactive,inactive
CC(C)(CCl)C(=O)Cl,inactive,inactive,inactive,inactive,inactive,inactive,inactive,inactive,inactive,inactive
CN(N=O)c1ccc([N+](=O)[O-])cc1,inactive,inactive,inactive,43.6 µM (active),inactive,inactive,inactive,inactive,inactive,inactive
C=CC(=O)OCC(C)C,inactive,inactive,inactive,inactive,inactive,inactive,inactive,inactive,inactive,inactive
COC(=O)c1cncn1C(C)c1ccccc1 (centres undefined),inactive,inactive,inactive,inactive,inactive,inactive,inactive,inactive,inactive,inactive
C=CCN1CC[C@]23c4c5ccc(O)c4O[C@H]2C(=O)CC[C@@]3(O)[C@H]1C5,inactive,inactive,inactive,inactive,inactive,inactive,inactive,inactive,inactive,inactive
CC(=O)CCC(C)=O,inactive,inactive,inactive,inactive,inactive,inactive,inactive,inactive,inactive,inactive
CCCCCC[N+](=O)[O-],inactive,inactive,inactive,inactive,inactive,inactive,inactive,inactive,inactive,inactive
CC/C(=N\OC/C=C/Cl)C1=C(O)CC(C2CCOCC2)CC1=O (centres undefined),inactive,inactive,inactive,inactive,inactive,inactive,inactive,inactive,inactive,inactive
CCOP(=S)(OCC)SCSCC,inactive,inactive,inactive,inactive,inactive,inactive,inactive,inactive,inactive,
C=CC(C)=O,inactive,inactive,inactive,inactive,inactive,inactive,inactive,inactive,inactive,inactive
Nc1nc(N)nc(N)n1,inactive,inactive,inactive,inactive,inactive,inactive,inactive,inactive,inactive,inactive
CN1C(=O)NC(=O)C(C)(C2=CCCCC2)C1=O (centres undefined),inactive,inactive,inactive,inactive,inactive,inactive,inactive,inactive,inactive,inactive
O=C(CCl)c1ccc(Cl)cc1Cl,inactive,8.49 µM (active),inactive,23.9 µM (active),inactive,inactive and 16.9 µM (active),4.77 µM (active),inactive,inactive,inactive
C=C(C#N)CCC#N,inactive,inactive,inactive,inactive,inactive,inactive,inactive,inactive,inactive,inactive
CCOP(=O)(OCC)SCCSCC,inactive,inactive,inactive,inactive,inactive,inactive,inactive,inactive,inactive,inactive
CC(=O)C(C)(C)C,inactive,inactive,inactive,inactive,inactive,inactive,inactive,inactive,inactive,inactive
CC(=O)[C@H]1CC[C@H]2[C@@H]3CC[C@H]4C[C@](C)(O)CC[C@]4(C)[C@H]3CC[C@]12C,inactive,inactive,inactive,inactive,inactive,inactive,inactive,inactive,inactive,inactive
O=C(C(Cl)(Cl)Cl)C(Cl)(Cl)Cl,inactive,inactive,inactive,inactive,inactive,inactive,inactive,inactive,inactive,inactive
CCc1ccc(C(=O)NN(C(=O)c2cc(C)cc(C)c2)C(C)(C)C)cc1,inactive,inactive,inactive,inactive,inactive,inactive,inactive,inactive,inactive,inactive
CC(C)O.CC(C)O.OCCN(CCO)CCO.OCCN(CCO)CCO.[Ti],inactive,inactive,inactive,inactive,inactive,inactive,inactive,inactive,inactive,inactive
Cc1ccc(N)cc1C,inactive,inactive,inactive,inactive,inactive,inactive,inactive,inactive,inactive,inactive
CCCCN=C=O,inactive,inactive,inactive,inactive,inactive,inactive,inactive,inactive,inactive,inactive

# From PubChem BioAssay (Tox21)
